Compound activity deposited in PubChem BioAssay by National Center for Advancing Translational Sciences (NCATS).
TDP1 cell CPT = DT40-hTDP1 cell growth loss with CPT | 420,000 tested, 12% active | chicken DT40 Tdp1-/-;hTDP1 cells + 20 nM CPT, ATP luminescence, 48 h | AID 686979 | Potency, µM (highest dose often 46.2 µM), inactives show at the top dose activity change, negative = growth inhibition, actives largely listed as inhibitors; further: potency means the concentration at half of the fitted maximal effect; nearly all actives have a fitted effect of over 55% in size
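Chicken DT40 Tdp1-/- cells complemented with human TDP1, 400 cells/well, exposed to compounds plus 20 nM camptothecin for at least 48 h at 37 C; viability read as ATP content by CellTiter-Glo luminescence.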
TDP1 block = inhibitors of human tyrosyl-DNA phosphodiesterase TDP1 | Potency, µM (highest dose often 130 µM), for the others: at the top dose activity change, negative = inhibition, usual class: inhibitors | 350,000 tested, 0.28% active | AID 485290 | recombinant TDP1, AlphaScreen DNA substrate cleavage; further: potency means the concentration at half of the fitted maximal effect; nearly all actives have a fitted effect of over 40% in size
Target sequence (Q9NUW8 whole entry, looked up): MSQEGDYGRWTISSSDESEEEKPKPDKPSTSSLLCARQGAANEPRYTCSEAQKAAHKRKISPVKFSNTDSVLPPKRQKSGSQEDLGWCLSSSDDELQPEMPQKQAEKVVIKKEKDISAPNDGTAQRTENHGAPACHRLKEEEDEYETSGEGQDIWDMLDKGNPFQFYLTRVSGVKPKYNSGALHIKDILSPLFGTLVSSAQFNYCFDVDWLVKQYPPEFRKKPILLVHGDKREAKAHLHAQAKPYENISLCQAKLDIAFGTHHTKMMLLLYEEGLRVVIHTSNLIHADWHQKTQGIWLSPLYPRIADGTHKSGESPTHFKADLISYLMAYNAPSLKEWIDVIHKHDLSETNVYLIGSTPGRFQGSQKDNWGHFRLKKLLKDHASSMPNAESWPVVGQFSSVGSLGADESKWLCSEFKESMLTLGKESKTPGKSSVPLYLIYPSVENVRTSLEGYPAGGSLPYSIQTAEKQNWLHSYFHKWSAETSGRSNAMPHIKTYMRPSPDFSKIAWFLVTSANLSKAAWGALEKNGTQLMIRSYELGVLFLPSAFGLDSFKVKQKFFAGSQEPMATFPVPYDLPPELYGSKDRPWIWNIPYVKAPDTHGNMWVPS
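AlphaScreen read-out: signal falls as enzyme removes the 3' tyrosine-FITC from a 5'-biotinylated DNA oligo (15 nM, 5 min, RT). Enzyme was E. coli-made recombinant Tdp1 at 1 nM, exposed to compound for 15 min beforehand; beads 10 ug/ml, 10 min.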
CtBP-E1A blk = inhibitors of CtBP/E1A interaction; AlphaScreen GST-E1A/His-CtBP binding, 1536-well; hits give low values; activity change, % (concentration not given with the values); 340,000 tested, 0.49% active; AID 651724; in the data active means activity change below about -65%; inconclusive means mostly about -30% to -63%
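In 5 uL wells, 23 nL compound meets equimolar GST-E1A and His-CtBP (5X stock 125 nM each) for 2 h, 37 °C. Beads (5X, 50 ug/mL) then 1 h, 37 °C, dark.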
DT40 TDP1 no CPT = qHTS for Inhibitors of human tyrosyl-DNA phosphodiesterase 1 (TDP1): qHTS in cells in absence of CPT; DT40 Tdp1-/- hTDP1 cells, no CPT, ATP luminescence, 48 h; 420,000 tested, 15% active; Potency, µM (doses to about 46.2 µM), for the others: top-dose activity change, negative = growth inhibition, usual class: inhibitors; further: potency means the concentration at half of the fitted maximal effect; nearly all actives have a fitted effect of over 55% in size
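Growth kinetics read by CellTiter-Glo luminescence after ≥48 hr at 37 °C. Cells: DT40 Tdp1-/- stably carrying human TDP1, 400 per well, compound exposure in the absence of CPT (DMSO vehicle).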
Six1-Eya2 inh = Six1/Eya2 interaction inhibition. 360,000 tested, 0.56% active. AlphaScreen GST-Six1/His-Eya2 binding, biochemical; hits give low values. Q15475+O00167. activity change, % (test concentration not listed). AID 651725; in the data active means activity change below about -65%; inconclusive means mostly about -30% to -63%
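Homogeneous AlphaScreen proximity assay pairing GST-Six1 with His-tagged Eya2 (added as 5X mix: 250 nM and 500 nM) in 50 mM Tris pH 8.0, 300 mM NaCl, 1 mM TCEP. Glutathione donor and nickel acceptor beads; 1 h, 37 °C, dark.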
IL1B secr inh = inhibitors of inflammasome signaling (IL-1 beta secretion) | THP-1 LPS/ATP IL-1B secretion, AlphaLISA, 16 h; hits give low values | 360,000 tested, 4.7% active | activity change, % at 57.5 µM; in the data active means activity change below about -50%; inconclusive means mostly about -30% to -49%
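THP-1 cells pretreated 1 hr with compounds (up to 57.5 uM final), then stimulated with LPS (250 ng/mL final) plus ATP (1.25 mM final); secreted IL-1B measured by AlphaLISA after 16 hr, decreased signal indicating inhibition.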
An asterisk follows results filed as active; i = inactive; ? = inconclusive; · = no result shown; ! = not confirmed by another sample; [ ] = dose if it differs, or a comment. Hits are enriched below; roughly 18% of the tested compounds scored in any of these assays. Unless noted, the call rests on the fitted dose curve; in most records, active means well fitted curve in the direction sought with a large enough effect; inconclusive means small, poorly fitted or top-dose-only effect, or another doubt; inactive means no such curve, though single readings can be large; an effect the other way counts as inactive or inconclusive. On the % scale 0 is the no-effect control and ±100 the full control effect.

SMILES	TDP1 cell CPT	TDP1 block	CtBP-E1A blk	DT40 TDP1 no CPT	Six1-Eya2 inh	IL1B secr inh
O=[N+]([O-])/C=C/c1cc2ccccc2[nH]1	20.6µM*	1.4%	·	18.4µM*	0.7	-4.0
CC(c1ccccc1)N(CC(=O)NC1CCCCC1)S(=O)(=O)c1cccc(C(F)(F)F)c1 (configuration not stated)	?	-0.6%	2.8	16.4µM*	17.0	-62.3*
CCCCN(C)S(=O)(=O)c1ccc(C(=O)N(CCN(C)C)c2nc3ccc(C)cc3s2)cc1	-15.5%	2.5%	·	-17.2%	-4.2	-9.0
COc1cc(OC)cc(C2=Cc3ccc(OC)cc3C(CC(C)=O)N2c2ccc(-c3cccs3)cc2)c1 (configuration not stated)	20.6µM*	·	29.3	8.2µM*	20.5	0.5
O=C(Cn1c(C(=O)NCc2ccco2)cc2sccc21)c1ccccc1	?	9.1%	-10.8	?	-22.8	-10.6
COC(=O)c1cccc(C23CC4(C2)[C@H](CN(Cc2cccnc2)[C@@H]4c2ccccc2)C3c2ccc(C(F)(F)F)cc2)c1 (some centres not stated)	16.4µM*	13.5%	-20.8	16.4µM*	-7.9	42.5
CS(=O)(=O)c1ccc(Nc2nc(C(N)c3ccccc3)cs2)cc1 (configuration not stated)	?	·	-2.3	?	1.0	-5.2
Cn1cc(C(=O)C(=O)N2CCCC2)c2ccccc21	0.7%	·	-1.6	-12.8%	2.5	-13.1
Cc1c(Cc2ccccc2)c(=O)oc2cc(OCC(=O)NCc3ccccn3)ccc12	?	0.9%	-9.2	-17.0%	-4.8	-51.6*
CN(CC(=O)NC(=O)NCc1ccccc1)CC(=O)Nc1ccc(Cl)c(C(F)(F)F)c1	18.4µM*	·	0.2	20.6µM*	-4.3	-89.4*
CCN(CC)C(=O)CSc1nnc(-c2cnccn2)n1-c1ccccc1	-16.4%	5.3%	3.5	-23.0%	-2.9	27.3
COc1ccc(Cl)cc1NC(=O)CN(c1ccccc1)S(=O)(=O)N(C)C	29.1µM*	2.0%	4.0	18.4µM*	-7.0	-9.7
CN(Cc1ccco1)c1ccnc(-c2ccoc2)n1	3.8%	3.55µM*	·	-0.3%	·	·
O=[N+]([O-])c1ccc(/C=C/c2ccc3ccccc3n2)cc1	?	6.3%	-10.0	?	-8.9	-8.1
Cc1nc(C)n(C(C)CNC(=O)c2ccco2)n1 (configuration not stated)	6.4%	·	-10.1	9.7%	12.4	-7.2
COCCCN1C(=O)c2[nH]nc(-c3ccccc3O)c2C1c1cccc(Cl)c1 (configuration not stated)	20.6µM*	8.2%	-12.1	2.91µM*	-0.7	10.2
O=S(=O)(c1ccc(OC(F)(F)F)cc1)N1CCC(c2nnnn2-c2ccc(F)cc2)CC1	0.0%	2.3%	·	-1.9%	·	·
Cc1cc(C)cc(Nc2nc3ccccc3c(=O)[nH]2)c1	-29.9%	5.0%	21.5	?	22.9	-4.8
O=C(C1=C[C@@H](c2ccc3c(c2)OCO3)C[C@@H](OCc2ccc(CO)cc2)O1)N1CCOCC1	-1.4%	5.1%	-0.8	-11.9%	4.9	-8.8
CC(C)(C)c1ccc(-n2ncc3c2CCCC3NC(=O)CN2CCCC2=O)cc1 (configuration not stated)	18.4µM*	2.7%[56.1 µM]	-4.9	16.4µM*	0.2	i
O=C(CSc1ccc(-c2cccnc2)nn1)N1CCCc2ccccc21	·	5.3%	·	·	·	·
C/C(=N\NC(=O)c1cccc2ccccc12)c1cccnc1	-2.2%	4.3%	5.0	7.8%	1.2	32.0
CCN(CC)S(=O)(=O)c1ccc(N2CCCCC2)c(NC(=O)/C=C/c2cc(OC)c(OC)c(OC)c2)c1	?	-0.6%	1.4	11.6µM*	0.8	-0.4
CCc1ccc(NC(=O)C2CCN(S(=O)(=O)c3c(C)noc3C)CC2)cc1	?	2.1%	2.3	18.4µM*!	0.8	0.9
CC(CCc1ccccc1)NC(=O)Cn1ncc2c3ccccc3n(Cc3ccc(F)cc3)c2c1=O (configuration not stated)	?	2.5%	·	?	·	·
SMILES	TDP1 cell CPT	TDP1 block	CtBP-E1A blk	DT40 TDP1 no CPT	Six1-Eya2 inh	IL1B secr inh
COc1ccc(-n2ncc3c2CC(C)(C)CC3NC(=O)c2c(C)cc(=O)oc2C)cc1 (configuration not stated)	25.9µM*	1.0%	-11.5	?	2.0	-2.2
O=c1nc(N/N=C/c2ccccn2)cn[nH]1	5.17µM*	5.1%	-90.5*	5.17µM*	-90.9*	159.5
CCOc1ccc(-n2c(SCc3nc(-c4cccs4)no3)nnc2-c2ccncc2)cc1	5.7%	6.6%	10.2	-28.4%	-6.1	-20.1
COC(=O)c1c(Cl)c(Cl)c(C(=O)OC)c(Cl)c1Cl	-28.0%	4.9%[56.1 µM]	·	-5.8%	·	·
COc1ccc2[nH]c3c(Cl)ncnc3c2c1	7.4%	2.7%	-19.1	?	-10.2	?
O=C(CC1C[C@H](C(=O)N2CCCCC2)[C@@]2(CCc3ccccc3)c3[nH]c4ccccc4c3CCN2C1=O)NCCC1=CCCCC1 (some centres not stated)	?	1.7%	-2.7	?	5.9	-16.7
CCN(CC)S(=O)(=O)c1ccc(/C(O)=C(\C#N)c2nc3ccccc3n2C)cc1	?	8.4%	-7.4	?	3.9	?
NC(CCc1ccccc1)c1csc(Nc2cnccn2)n1 (configuration not stated)	23.1µM*	·	-67.1*	13µM*	?	-24.4
CCOC(=O)c1c(NC(=O)CSc2nnc(-c3ccccc3C)n2C)sc(C(C)=O)c1C	18.4µM*	3.6%	-25.1	11.6µM*	-11.5	?
COc1ccc(NC(=O)CN(C)C(=O)c2cc(S(=O)(=O)N3CCCCCC3)ccc2OC)cc1	13.6%	·	-13.0	-24.8%	0.3	-4.7
O=[N+]([O-])c1cccc(-c2cc3ccccc3[nH]2)c1	-18.8%	4.3%	-1.2	-7.1%	-3.5	23.3
Cc1ccc(C(=O)Nc2cccc(C(O)c3ccccc3)c2)cc1 (configuration not stated)	-25.9%	·	1.5	?	12.3	-51.5*
COc1ccc(-n2c(/C=C3\C(=O)N(C)c4ccccc43)nc3ccccc3c2=O)cc1	-1.1%	·	3.5	?	6.1	·
OCCN1CCN(CC(O)COc2ccc(-c3ccccc3)cc2)CC1 (configuration not stated)	?	3.6%	-0.1	?	5.0	-5.2
CC(C)(C)[C@@H]1C=C(C(=O)N2CCN(Cc3ccc4c(c3)OCO4)CC2)O[C@H](OCc2ccc(CO)cc2)C1	?	5.1%	-22.6	16.4µM*	-13.7	-16.5
COCCN=C1N[C@@H](c2ccccc2)C(C(=O)OC)=C(C)N1Cc1ccccc1	?	·	2.9	23.1µM*	-0.4	-16.6
CCOc1ccc(S(=O)(=O)N2CCN(C(=O)c3cc4ccccc4o3)CC2)cc1	20.6µM*	0.6%	-3.8	20.6µM*	-5.2	?
O=C(C[C@H]1C/C=C\CC[C@@H](Cc2ccc(F)cc2)C(=O)O[C@@H](c2ccccc2)CNC1=O)N[C@@H](CO)Cc1ccccc1	-20.2%	-2.7%	1.8	-18.0%	7.1	29.0
CCCCn1nc(C(=O)Nc2ccc3c(c2)OCCO3)c2ccccc2c1=O	?	1.6%	-2.1	?	-10.6	·
Cc1ccc(S(=O)(=O)Nc2ccccc2N2CCCCC2)cc1	?	-13.5%	26.3	16.4µM*	10.1	54.1
CCS(=O)(=O)N1CCN(c2ccc(C(=O)NC3C4CC5CC(C4)CC3C5)cc2[N+](=O)[O-])CC1 (configuration not stated)	8.2µM*	3.2%	1.5	8.2µM*	1.3	3.6
COc1ccc(CNC(=O)CCC(=O)Nc2nnc(C(F)(F)F)s2)cc1	-1.6%	0.6%	-13.1	11.3%	-2.1	14.8
CCOc1ccc(NC(=O)c2ccc(F)c(S(=O)(=O)N3CCCC3)c2)cc1	9.2µM*	·	0.6	11.6µM*	-4.8	47.7
